From PMC9911399, “Two distinct binding modes provide the RNA-binding protein RbFox with extraordinary sequence specificity”
Substitutions are numbered along the chain they refer to; changes in the protein carry UniProt numbers. In all, about 16,000 sequences were measured (“ka relative to ugcaugu”: median about 0.0091, highest 2% from about 0.032 on). Shown is part of a subset that was picked to be rich in the highest values.

B1: CAACUAC (DNA:RNA)
RNA: GGGAGACCGGAAUUCAGAUUGUCCCAACUACUUAAAUCCCGUCGUAGCCACCA
DNA 1: CAATCTGAATTCCGGTCTCCC
DNA 2: TGGTGGCTACGACGGGATT
B2: UGACGCG (DNA:RNA)
RNA: B1 RNA with C25U, A26G, U29G, A30C, C31G
DNA 1: CAATCTGAATTCCGGTCTCCC
DNA 2: TGGTGGCTACGACGGGATT
B3: UACCGAU (DNA:RNA)
RNA: B1 RNA with C25U, A27C, U29G, C31U
DNA 1: CAATCTGAATTCCGGTCTCCC
DNA 2: TGGTGGCTACGACGGGATT
B4: GACGCUG (DNA:RNA)
RNA: B1 RNA with C25G, A27C, C28G, U29C, A30U, C31G
DNA 1: CAATCTGAATTCCGGTCTCCC
DNA 2: TGGTGGCTACGACGGGATT
B5: CGGAUCU (DNA:RNA)
RNA: B1 RNA with A26G, A27G, C28A, A30C, C31U
DNA 1: CAATCTGAATTCCGGTCTCCC
DNA 2: TGGTGGCTACGACGGGATT
B6: GGAUCUC (DNA:RNA)
RNA: B1 RNA with C25G, A26G, C28U, U29C, A30U
DNA 1: CAATCTGAATTCCGGTCTCCC
DNA 2: TGGTGGCTACGACGGGATT
B7: GGGAUCU (DNA:RNA)
RNA: B1 RNA with C25G, A26G, A27G, C28A, A30C, C31U
DNA 1: CAATCTGAATTCCGGTCTCCC
DNA 2: TGGTGGCTACGACGGGATT
B8: CGGAGUC (DNA:RNA)
RNA: B1 RNA with A26G, A27G, C28A, U29G, A30U
DNA 1: CAATCTGAATTCCGGTCTCCC
DNA 2: TGGTGGCTACGACGGGATT
B9: GGGAAUC (DNA:RNA)
RNA: B1 RNA with C25G, A26G, A27G, C28A, U29A, A30U
DNA 1: CAATCTGAATTCCGGTCTCCC
DNA 2: TGGTGGCTACGACGGGATT
B10: GGAUCUU (DNA:RNA)
RNA: B1 RNA with C25G, A26G, C28U, U29C, A30U, C31U
DNA 1: CAATCTGAATTCCGGTCTCCC
DNA 2: TGGTGGCTACGACGGGATT
B11: GGGGAUC (DNA:RNA)
RNA: B1 RNA with C25G, A26G, A27G, C28G, U29A, A30U
DNA 1: CAATCTGAATTCCGGTCTCCC
DNA 2: TGGTGGCTACGACGGGATT
B12: GGAGUCU (DNA:RNA)
RNA: B1 RNA with C25G, A26G, C28G, A30C, C31U
DNA 1: CAATCTGAATTCCGGTCTCCC
DNA 2: TGGTGGCTACGACGGGATT
B13: GCGGAUC (DNA:RNA)
RNA: B1 RNA with C25G, A26C, A27G, C28G, U29A, A30U
DNA 1: CAATCTGAATTCCGGTCTCCC
DNA 2: TGGTGGCTACGACGGGATT
B14: GGAGAUC (DNA:RNA)
RNA: B1 RNA with C25G, A26G, C28G, U29A, A30U
DNA 1: CAATCTGAATTCCGGTCTCCC
DNA 2: TGGTGGCTACGACGGGATT
B15: GUUAAUC (DNA:RNA)
RNA: B1 RNA with C25G, A26U, A27U, C28A, U29A, A30U
DNA 1: CAATCTGAATTCCGGTCTCCC
DNA 2: TGGTGGCTACGACGGGATT
B16: GGGAGUC (DNA:RNA)
RNA: B1 RNA with C25G, A26G, A27G, C28A, U29G, A30U
DNA 1: CAATCTGAATTCCGGTCTCCC
DNA 2: TGGTGGCTACGACGGGATT
B17: UAUUACU (DNA:RNA)
RNA: B1 RNA with C25U, A27U, C28U, U29A, A30C, C31U
DNA 1: CAATCTGAATTCCGGTCTCCC
DNA 2: TGGTGGCTACGACGGGATT
B18: AUAAGGU (DNA:RNA)
RNA: B1 RNA with C25A, A26U, C28A, U29G, A30G, C31U
DNA 1: CAATCTGAATTCCGGTCTCCC
DNA 2: TGGTGGCTACGACGGGATT
B19: CCGAAGU (DNA:RNA)
RNA: B1 RNA with A26C, A27G, C28A, U29A, A30G, C31U
DNA 1: CAATCTGAATTCCGGTCTCCC
DNA 2: TGGTGGCTACGACGGGATT
B20: AGGUAUU (DNA:RNA)
RNA: GGGAGACCGGAAUUCAGAUUGUCCAGGUAUUUUAAAUCCCGUCGUAGCCACCA
DNA 1: CAATCTGAATTCCGGTCTCCC
DNA 2: TGGTGGCTACGACGGGATT
B21: UCAUCUG (DNA:RNA)
RNA: B20 RNA with A25U, G26C, G27A, A29C, U31G
DNA 1: CAATCTGAATTCCGGTCTCCC
DNA 2: TGGTGGCTACGACGGGATT
B22: GAGUUUA (DNA:RNA)
RNA: B20 RNA with A25G, G26A, A29U, U31A
DNA 1: CAATCTGAATTCCGGTCTCCC
DNA 2: TGGTGGCTACGACGGGATT
B23: ACUCUUU (DNA:RNA)
RNA: B20 RNA with G26C, G27U, U28C, A29U
DNA 1: CAATCTGAATTCCGGTCTCCC
DNA 2: TGGTGGCTACGACGGGATT
B24: AGGUCUA (DNA:RNA)
RNA: B20 RNA with A29C, U31A
DNA 1: CAATCTGAATTCCGGTCTCCC
DNA 2: TGGTGGCTACGACGGGATT
B25: GAGAGUC (DNA:RNA)
RNA: B20 RNA with A25G, G26A, U28A, A29G, U31C
DNA 1: CAATCTGAATTCCGGTCTCCC
DNA 2: TGGTGGCTACGACGGGATT
B26: CGGAAUC (DNA:RNA)
RNA: B20 RNA with A25C, U28A, U31C
DNA 1: CAATCTGAATTCCGGTCTCCC
DNA 2: TGGTGGCTACGACGGGATT
B27: CCGGAUC (DNA:RNA)
RNA: B20 RNA with A25C, G26C, U28G, U31C
DNA 1: CAATCTGAATTCCGGTCTCCC
DNA 2: TGGTGGCTACGACGGGATT
B28: CCGAGUC (DNA:RNA)
RNA: B20 RNA with A25C, G26C, U28A, A29G, U31C
DNA 1: CAATCTGAATTCCGGTCTCCC
DNA 2: TGGTGGCTACGACGGGATT
B29: CGGGAUC (DNA:RNA)
RNA: B20 RNA with A25C, U28G, U31C
DNA 1: CAATCTGAATTCCGGTCTCCC
DNA 2: TGGTGGCTACGACGGGATT
B30: GAGUCUC (DNA:RNA)
RNA: B20 RNA with A25G, G26A, A29C, U31C
DNA 1: CAATCTGAATTCCGGTCTCCC
DNA 2: TGGTGGCTACGACGGGATT
B31: CAUGGAC (DNA:RNA)
RNA: B1 RNA with A27U, C28G, U29G
DNA 1: CAATCTGAATTCCGGTCTCCC
DNA 2: TGGTGGCTACGACGGGATT

The binders below were run against T1, RBFOX1 RRM (Homo sapiens, UniProt Q9NWB1 109-208) (assay: EMSA; HiTS-Eq, 1 nM pool, 10 min; buffer printed only for the single-RNA assays: 10 mM Tris pH 7.5, 150 mM NaCl, 3.4 mM EDTA, 0.001% NP-40, 30 C). Details: tags: His6 N-terminal (pET28a); label: 5' 32P.
T1 sequence: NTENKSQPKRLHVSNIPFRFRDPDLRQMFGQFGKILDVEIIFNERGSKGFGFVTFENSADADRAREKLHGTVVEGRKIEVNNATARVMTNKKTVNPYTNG
How it was run: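 Purified RbFox RRM (wild type or mutant) was equilibrated for 10 min in 50 µL with 1 nM of a 5′-radiolabelled pool of RNA with 7 randomized nucleotides, its flanks annealed to DNA oligonucleotides, across increasing protein concentrations. Free RNA was separated by 8% native PAGE, excised, reverse-transcribed, PCR-barcoded and sequenced on an Illumina HiSeq 2500. Relative association constants came from read-count changes of each variant against the control reaction, normalised to the cognate motif.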
For B1, the binding signal was 0.000393 KA relative to UGCAUGU. B2 was tested, and the binding signal was 0.0215 KA relative to UGCAUGU. In the case of B3, the binding signal is reported as 0.00545 KA relative to UGCAUGU. B4 was tested, and the binding signal was 0.0241 KA relative to UGCAUGU. B5 was tested, and the binding signal was 0.0232 KA relative to UGCAUGU. B6 was tested, and the binding signal was 0.0209 KA relative to UGCAUGU. With B7 the binding signal was 0.0381 KA relative to UGCAUGU. In the case of B8, the binding signal is reported as 0.0303 KA relative to UGCAUGU. In the case of B9, the binding signal is reported as 0.0328 KA relative to UGCAUGU. For B10, the binding signal was 0.0133 KA relative to UGCAUGU. In the case of B11, the binding signal is reported as 0.0348 KA relative to UGCAUGU. With B12 the binding signal was 0.0284 KA relative to UGCAUGU. For B13, the binding signal was 0.00958 KA relative to UGCAUGU. In the case of B14, the binding signal is reported as 0.0208 KA relative to UGCAUGU. With B15 the binding signal was 0.00989 KA relative to UGCAUGU. With B16 the binding signal was 0.0339 KA relative to UGCAUGU. With B17 the binding signal was 0.00399 KA relative to UGCAUGU. In the case of B18, the binding signal is reported as 0.00979 KA relative to UGCAUGU. B19 was tested, and the binding signal was 0.00878 KA relative to UGCAUGU. B20 was tested, and the binding signal was 0.0064 KA relative to UGCAUGU. For B21, the binding signal was 0.00773 KA relative to UGCAUGU. For B22, the binding signal was 0.00687 KA relative to UGCAUGU. With B23 the binding signal was 0.00357 KA relative to UGCAUGU. For B24, the binding signal was 0.00527 KA relative to UGCAUGU. For B25, the binding signal was 0.0183 KA relative to UGCAUGU. In the case of B26, the binding signal is reported as 0.0233 KA relative to UGCAUGU. For B27, the binding signal was 0.0104 KA relative to UGCAUGU. With B28 the binding signal was 0.0112 KA relative to UGCAUGU. For B29, the binding signal was 0.0318 KA relative to UGCAUGU. B30 was tested, and the binding signal was 0.032 KA relative to UGCAUGU. In the case of B31, the binding signal is reported as 0.00577 KA relative to UGCAUGU.
